SMILES strings stand for the structures. Records with an inconclusive call do not appear. Active and inactive are the calls of the source. Calls follow the shape of the dose curve; as a rule, active = well fitted inhibition curve with a large enough effect; inconclusive = small, poorly fitted or top-dose-only effect; inactive = flat fitted curve, though single readings scatter.

What all share (experiment): qHTS profiling for inhibitors of Plasmodium falciparum proliferation (AID 504749); also: nearly all actives have a fitted effect of over 60% in size
Holding throughout (conditions): P. falciparum in erythrocytes, SYBR Green DNA, 72 h; series mostly up to 28.7 µM
(In general: qHTS replaces the single test concentration by a dilution series.)

One test has as its system CP185. In outline:
(§1)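 Three-day growth assay of blood-stage parasites in erythrocytes (0.3% parasitemia, 2.5% hematocrit) at 37 C, 5% CO2, quantified by SYBR Green DNA staining after overnight detergent lysis.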

The next test deals with CP217. In outline: as §1
The next test concerns CP237. The procedure, abridged:
as §1

The next test concerns CP191. The procedure, abridged: as §1
Another test relates to CP192. In outline:
as §1

A further test has as its system CP201. In outline:
as §1

A further test has as its system CP211. In outline:
as §1

A further test relates to CP203. The procedure, abridged: as §1
The next test relates to CP194. The procedure, abridged: as §1
A further test relates to CP215. The procedure, abridged: as §1
Potency is read from the fitted curve at half-maximal effect.

Regarding `CC(C)(C)C(=O)C(Oc1ccc(Cl)cc1)n1ccnc1` (configuration not stated), the Potency entry with CP185 was “inactive”. The results for the Potency in the test on CP217 and in the test with CP237 were 10 µM (active) and 7.08 µM (active), respectively.
For the molecule `CN1CCN(C2Cc3ccccc3Sc3ccc(Cl)cc32)CC1` (configuration not stated), the Potency result in the test with CP185, in the test with CP191, with CP192, in the test on CP201 and in the test with CP211 was “inactive” each time.
`CCN(CC)CCNC(=O)c1c(C)[nH]c(/C=C2\C(=O)Nc3ccc(F)cc32)c1C`: the Potency was 7.08 µM (active) in the test on CP185; 7.94 µM (active) in the test on CP191; 10.7 µM (active) with CP203; 10.7 µM (active) in the test on CP211; 11.2 µM (active) in the test with CP217; 8.91 µM (active) in the test on CP237.
For `Cc1c(O)cccc1C(=O)N[C@@H](CSc1ccccc1)[C@H](O)CN1C[C@H]2CCCC[C@H]2C[C@H]1C(=O)NC(C)(C)C`, the Potency entry in the test with CP185, in the test with CP192 and with CP211 was “inactive” throughout.
Take `Cc1cc(N)c2ccccc2[n+]1CCCCCCCCCC[n+]1c(C)cc(N)c2ccccc21`: the Potency in the test on CP185 was 0.316 µM (active); with CP191, 0.0501 µM (active); with CP194, 0.361 µM (active); in the test with CP201 it was 0.642 µM (active); in the test on CP211, 0.144 µM (active); in the test with CP215, 0.809 µM (active). The figures for the Potency with CP217 and with CP237 were 0.447 µM (active) and 0.126 µM (active), respectively.
Take `NC(=O)N/N=C/c1ccc([N+](=O)[O-])o1`: the Potency result with CP192 and with CP211 was “inactive” throughout. Besides, the Potency in the test on CP237 was 10 µM (active).
For `CCOC(CN1CCN(CC(C)C(=O)c2ccccc2)CC1)c1ccccc1` (configuration not stated), the Potency result with CP185, in the test on CP191, in the test on CP192, in the test with CP201, with CP203 and in the test on CP211 was “inactive” in each case. Further, the Potency result in the test with CP215 and in the test on CP217 was “inactive” throughout.
Regarding `CCOc1nc2cccc(C(=O)O)c2n1Cc1ccc(-c2ccccc2-c2nn[nH]n2)cc1`, the Potency entry with CP185, with CP191, with CP192, with CP201, with CP211 and in the test on CP237 was “inactive” throughout.

The values above are taken from PubChem BioAssay (NCATS).
